Screening results deposited in PubChem BioAssay by National Center for Advancing Translational Sciences (NCATS).
A selection: hits, their analogues and other compounds. The true share with any hit is near 6%.
PLK1 PBD block: blocks phosphopeptide binding to human PLK1 polo-box domain. P53350. Plk1 PBD binding of FITC phosphopeptide, fluorescence polarization. Potency, µM, for the others: max response, negative = inhibition, actives largely listed as inhibitors. 2.8% of 360,000 active; note: series mostly up to about 57 µM; nearly all actives have a fitted effect of over 65% in size
Target sequence (P53350 whole entry, looked up, the tested form may be a part): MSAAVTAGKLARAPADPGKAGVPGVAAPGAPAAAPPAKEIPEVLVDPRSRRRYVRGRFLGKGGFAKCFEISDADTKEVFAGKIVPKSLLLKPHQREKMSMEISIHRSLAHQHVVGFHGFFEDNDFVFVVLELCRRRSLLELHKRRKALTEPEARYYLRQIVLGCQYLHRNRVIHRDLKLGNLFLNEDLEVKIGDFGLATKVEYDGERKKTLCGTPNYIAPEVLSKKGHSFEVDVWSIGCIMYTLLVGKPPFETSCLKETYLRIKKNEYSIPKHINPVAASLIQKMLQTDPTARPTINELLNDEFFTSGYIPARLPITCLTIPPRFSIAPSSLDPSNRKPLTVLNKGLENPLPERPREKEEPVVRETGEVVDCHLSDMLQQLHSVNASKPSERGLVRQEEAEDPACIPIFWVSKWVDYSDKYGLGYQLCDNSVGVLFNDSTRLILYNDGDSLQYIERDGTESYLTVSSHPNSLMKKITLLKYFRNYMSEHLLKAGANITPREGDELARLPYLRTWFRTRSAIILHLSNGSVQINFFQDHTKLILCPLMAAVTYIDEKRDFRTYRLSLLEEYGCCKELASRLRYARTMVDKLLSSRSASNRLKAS
Tau fibril FP: blocks human tau fibril formation measured by polarization | AID 1468 | Potency, µM (series often up to 57.7 µM), without a hit: top-dose activity, negative = inhibition, usual class: inhibitors | P10636 | K18 P301L tau heparin fibrillization, Alexa594 FP, 6 h | 0.39% of 280,000 active; note: nearly all actives have a fitted effect of over 55% in size
Target sequence (P10636 561-689 P618L limits assumed): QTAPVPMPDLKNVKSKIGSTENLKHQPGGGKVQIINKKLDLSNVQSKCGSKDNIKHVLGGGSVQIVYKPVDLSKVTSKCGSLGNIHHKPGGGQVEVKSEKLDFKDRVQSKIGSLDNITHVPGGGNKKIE
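Read-out: fluorescence polarization of Alexa 594-labeled tau (0.24 uM), 555 nm excitation, 632 nm emission. Mixtures held 15 uM unlabeled K18 P301L, compound and 20 uM heparin, pH 7 acetate buffer, incubated 6 hr at 37 C.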
VDR inh: vitamin D3 receptor (human) inhibition; 0.93% of 400,000 active; VDR-SRC2-3 peptide fluorescence polarization, 2 h; Potency, µM, for inactives: max response, negative = inhibition, hits mostly inhibitors
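FP read-out; VDR + SRC2-3 coactivator peptide; 23 nl compound by pintool; 2 h RT incubation; reagents held at 4 deg C, protected from light.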
Tau ThT inhib: inhibitors of human tau fibril formation, thioflavin T binding | Potency, µM (doses to about 57.4 µM), inactives show at the top dose activity, negative = inhibition, actives largely listed as inhibitors | recombinant tau K18 P301L, heparin-induced fibrillization, ThT fluorescence | P10636 | 2.1% of 270,000 active; note: nearly all actives have a fitted effect of over 55% in size
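Tau K18 P301L fragment (15 uM unlabeled plus 0.24 uM Alexa 594-labeled) in 100 mM sodium acetate pH 7 with compound, fibrillization induced by 20 uM heparin for 6 hr at 37 C. Thioflavin T (30 uM) added, fluorescence read after 1 hr (ex 450, em 510 nm).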
Sfp inh: inhibitors of Bacillus subtilis Sfp phosphopantetheinyl transferase; Biochemical Sfp PPTase activity, qHTS; Potency, µM, without a hit: largest response in the series, negative = inhibition, usual class: inhibitors; Q9F4F7; 3.5% of 310,000 active;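 note: the enzyme is Sfp with the accession as filed and its product quenches rhodamine fluorescence; 0% = enzyme reaction without inhibitor and -100% = no enzyme wells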
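With Hepes-Na pH 7.6 buffer containing 10 mM MgCl2, Sfp (15 nM) modified BHQ-2-YbbR (12.5 uM) using rhodamine-CoA (5 uM). Two reads 30 minutes apart at 525/598 nm yielded each well's rate.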
Tau fluor counter: counter-screen for tau fibril formation inhibitors; 0.93% of 280,000 active; Potency, µM (top dose mostly 57.7 µM), for inactives: at the highest dose activity change, negative = decrease; tau K18 P301L (four-repeat tau fragment) Alexa594 fluorescence, heparin fibrillization; note: nearly all actives have a fitted effect of over 55% in size
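Human K18 P301L tau (15 uM unlabeled plus 0.24 uM Alexa 594-labeled, final) in 100 mM sodium acetate pH 7 was mixed with compound and 20 uM heparin and incubated 6 hr at 37 C.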
* marks the source's active call; other numbers are inactive results; [ ] = dose if it differs, or a comment. Calls come from the whole dose curve; as a rule, active = well fitted curve in the direction sought with a large enough effect; inconclusive = small, poorly fitted or top-dose-only effect, or another doubt; inactive = no such curve, though single readings can be large; an effect the other way counts as inactive or inconclusive. Unless noted, % is set by controls: 0 for no effect and ±100 for the full control effect; potency is the fitted concentration of half-maximal effect.

What do the screens show for `CCOc1ccc(N(C(=O)c2ccc(Cl)cc2)S(=O)(=O)c2ccc3c(c2)n(C)c(=O)n3C)cc1`?
Tau fibril FP: 1.2%; VDR inh: -8.5%; Tau ThT inhib: -3.5%; Tau fluor counter: -3.3%

Results for CO/N=C/c1ccc(Oc2ccc(C)cc2)c([N+](=O)[O-])c1 ?
PLK1 PBD block: 11.9µM*; Tau fibril FP: -7.0%; VDR inh: 28.2µM*; Tau ThT inhib: -15.7%; Sfp inh: -10.1%; Tau fluor counter: -15.9%

How did CC1=Nc2ccccc2/C1=C\c1nc(-c2ccc(C(F)(F)F)cc2)oc1O do in these assays?
PLK1 PBD block: -8.1%; Tau fibril FP: 3.2%; VDR inh: 13.1%; Tau ThT inhib: 12.6µM*; Sfp inh: 29.2%; Tau fluor counter: 11.2µM*[quencher]

What do the screens show for `CCOC(=O)c1sc(=S)n(C)c1NC(=O)c1ccccc1`?
PLK1 PBD block: 7.52µM*; Tau fibril FP: -6.0%; VDR inh: 79.4µM*; Tau ThT inhib: -9.2%; Sfp inh: 14.1µM*; Tau fluor counter: -4.7%

What do the screens show for `Nc1cc(N)cc(-c2nc3ccccc3[nH]2)c1`?
PLK1 PBD block: -1.8%; Tau fibril FP: 6.2%; VDR inh: -1.2%; Tau ThT inhib: 12.6µM*; Sfp inh: -19.1%; Tau fluor counter: 12.6µM*[quencher]

Results for Cc1nc(C/C(=N\Nc2ccccc2)c2ccc(O)cc2O)cs1 ?
PLK1 PBD block: -8.6%; Tau fibril FP: -4.8%; VDR inh: -29.0%; Tau ThT inhib: inconclusive; Sfp inh: 17.8µM*; Tau fluor counter: 25.1µM*[quencher]

Results for COc1ccc(C2(c3ccc(OC)cc3)NC(=O)N(CC(=O)Nc3ccccc3)C2=O)cc1 ?
PLK1 PBD block: 3.4%; VDR inh: 3.8%; Sfp inh: 13.1%

How did CCC(=O)O do in these assays?
Tau fibril FP: 4.1%; VDR inh: 14.9%; Tau ThT inhib: -4.5%; Sfp inh: 25.3%; Tau fluor counter: 0.8%

Results for N#C/C(=C\Nc1ccc2cn[nH]c2c1)c1nc(-c2ccccc2)cs1 ?
PLK1 PBD block: -9.5%; Tau fibril FP: -16.5%; VDR inh: 0.6%; Tau ThT inhib: -11.8%; Sfp inh: 56.2µM*; Tau fluor counter: inconclusive

What do the screens show for `COCCn1c(SCC(=O)N2CCCC2)nnc1C(C)C`?
PLK1 PBD block: -1.1%; Tau fibril FP: inconclusive; VDR inh: -3.9%; Tau ThT inhib: -12.0%; Sfp inh: 22.0%; Tau fluor counter: -9.2%

Results for Cc1ccc(NC2SC(=O)N(Cc3cccc(C(=O)O)c3)C2=O)cc1 (stereo not given) ?
PLK1 PBD block: 21.2µM*; Tau fibril FP: 7.1%; VDR inh: 4.0%; Tau ThT inhib: -10.5%; Sfp inh: -18.1%; Tau fluor counter: 0.5%

Results for Cc1nnc(SC(C)C(=O)Nc2ccc(N3CCOCC3)cc2)n1Cc1ccccc1 (stereo not given) ?
PLK1 PBD block: -8.8%; VDR inh: -5.0%

What do the screens show for `CC(C)(C)c1cc(C(=O)CCN2CCOCC2)cc(C(C)(C)C)c1O`?
PLK1 PBD block: inconclusive; VDR inh: 50.1µM*; Sfp inh: -9.0%

Results for CCOc1ccc(NC(=O)Cn2c(=O)n(CC(=O)NCc3ccccc3Cl)c(=O)c3sccc32)cc1 ?
Tau fibril FP: -21.3%; VDR inh: 15.8%; Tau ThT inhib: inconclusive; Tau fluor counter: 20.5%

Results for CCOc1ccc(NC(=O)Nc2nnc(N3CCCCC3C)s2)cc1 (stereo not given) ?
Tau fibril FP: 1.2%; VDR inh: 7.2%; Tau ThT inhib: inconclusive; Tau fluor counter: -12.4%

What do the screens show for `COC(=O)CC1C(C)(C)C(=O)C2CC3C4=CC(=O)OC(c5ccoc5)[C@]4(C)CCC3[C@@]1(C)C2=O` (stereo not given in full)?
Tau fibril FP: 4.6%; VDR inh: 9.0%; Tau ThT inhib: -0.8%; Sfp inh: 2.3%; Tau fluor counter: -5.4%

What do the screens show for `CCOc1cc(-c2ccc(OC(=O)c3ccc(Cl)cc3)c(OC)c2)cc(=O)c2c(C)oc(C)c12`?
Tau fibril FP: -2.9%; VDR inh: 6.3%; Tau ThT inhib: -16.8%; Tau fluor counter: -13.6%

How did COc1ccc(C)cc1NC(=O)CSc1nnc(COc2ccccc2)n1Cc1ccco1 do in these assays?
PLK1 PBD block: -14.6%; Tau fibril FP: -2.8%; VDR inh: 8.7%; Tau ThT inhib: inconclusive; Sfp inh: 79.4µM*; Tau fluor counter: -15.0%

Results for O=[N+]([O-])c1ccc(-c2ccc(/C=N/Nc3nc(NCc4ccccc4)nc(N4CCOCC4)n3)o2)cc1 ?
PLK1 PBD block: -1.9%; Tau fibril FP: inconclusive; VDR inh: -4.3%; Tau ThT inhib: 2.82µM*; Sfp inh: 13.5%; Tau fluor counter: inconclusive

How did COc1cc(OC)cc(-c2nc3nc(C)c(CCC(=O)Nc4ccc(Cl)cc4)c(C)n3n2)c1 do in these assays?
Tau fibril FP: -12.1%; VDR inh: -3.2%; Tau ThT inhib: -14.7%; Tau fluor counter: inconclusive

What do the screens show for `N#CC1=C2SCN(C3CCCCC3)CN2C(=O)CC1c1ccc(Br)cc1` (stereo not given)?
Tau fibril FP: inconclusive; VDR inh: 17.8µM*; Tau ThT inhib: inconclusive; Tau fluor counter: -27.6%

How did O=C1C(Cl)=C(Nc2cccc(O)c2)C(=O)N1Cc1ccccc1 do in these assays?
PLK1 PBD block: 26.7µM*; Tau fibril FP: -6.0%; VDR inh: 3.2%; Tau ThT inhib: 14.1µM*; Sfp inh: -3.1%; Tau fluor counter: inconclusive

What do the screens show for `COc1ccc(-n2cnc3cc(NCc4cccs4)ccc32)cc1`?
PLK1 PBD block: 26.7µM*; Tau fibril FP: 13.9%; VDR inh: -10.0%; Tau ThT inhib: inconclusive; Sfp inh: -4.3%; Tau fluor counter: inconclusive

Results for CN1CC(O)C2=CC(=O)C(=O)C=C21 (stereo not given) ?
Tau fibril FP: 12.6µM*; VDR inh: 11.2µM*; Tau ThT inhib: 3.16µM*; Sfp inh: 5.62µM*; Tau fluor counter: 5.62µM*[quencher]

What do the screens show for `CC(=O)Nc1ccc(S[C@@H](CCN2CC[C@H](C(C)(C)C)CCC2=O)c2ccccc2)cc1`?
PLK1 PBD block: 8.44µM*; VDR inh: inconclusive

Results for O=C(Nc1cccc(Cl)c1)c1ccc(NCCCN2CCOCC2)c([N+](=O)[O-])c1 ?
PLK1 PBD block: -10.1%; Tau fibril FP: -8.9%; VDR inh: 11.2%; Tau ThT inhib: 14.1µM*; Sfp inh: -10.2%; Tau fluor counter: inconclusive

Results for CCC/C=C(\CCC)C(NS(C)(=O)=O)c1ccccc1 (stereo not given) ?
Tau fibril FP: -2.9%; Tau ThT inhib: -1.9%; Sfp inh: 27.1%; Tau fluor counter: -3.0%

What do the screens show for `CC(C)c1ccc(/C=C2\SC(=O)N(CC(=O)NC3C=CS(=O)(=O)C3)C2=O)cc1` (stereo not given)?
PLK1 PBD block: -10.5%; VDR inh: -5.6%; Sfp inh: -20.8%

Results for COC(=O)C(C(C)=O)C1=C/C(=N\S(=O)(=O)c2ccc(C)cc2)c2ccccc2C1=O (stereo not given) ?
PLK1 PBD block: 28.2µM*; Tau fibril FP: inconclusive; VDR inh: 3.7%; Tau ThT inhib: 31.6µM*; Sfp inh: inconclusive; Tau fluor counter: inconclusive
